Source: PubChem BioAssay
tim23-1 inh: tim23-1 yeast growth inhibition. inhibition, % at 20 µM. actives 1.3% (n = 330,000). S. cerevisiae tim23-1 growth, BacTiter-Glo luminescence, 24 h;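 active = growth inhibition of the mutant yeast at or above 50%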;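 also: temperature-sensitive mutant grown at 25 °C; plate controls were DMSO-treated mutant yeast for no effect and medium wells lacking yeast for full effect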
NALP1 yeast inh: NALP1 inhibition; S. cerevisiae NALP1/ASC/caspase-1 growth, X-gal OD620, 72 h; inhibition, % at 10 µM; actives 0.61% (n = 280,000); AID 2071; in the data active = inhibition mostly above about 24%, no sharp cut-off; inactive = mostly below about 32%
tim10-1 inh: inhibits growth of tim10-1 mutant yeast; S. cerevisiae tim10-1 ts strain growth, BacTiter-Glo, 24 h; inhibition, % at 20 µM; actives 2.2% (n = 330,000); AID 463190;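 active = inhibition of at least 40%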;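 also: mutant grown at 25 °C; 0% = DMSO wells with yeast and 100% = wells holding no yeast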
PfHsp90 set2: reduces growth (ATP signal) of yeast expressing P. falciparum Hsp90. S. cerevisiae expressing PfHsp90, BacTiter-Glo ATP, 48 h; yeast lacking PDR1 and PDR3 efflux regulators. inhibition, % at 9.4 µM. actives 0.32% (n = 310,000);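 active = every replicate shows inhibition above about 80%, whatever the replicate mean, limit read from the data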;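 also: 0% = DMSO neutral controls and 100% = 20 µM radicicol positive controls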
TIM10 inh: TIM10 yeast growth inhibition | AID 463195 | S. cerevisiae TIM10 strain growth, BacTiter-Glo luminescence, 24 h | actives 1.4% (n = 330,000) | inhibition, % at 10 µM;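 active = inhibition of 40% or more at the single tested concentration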;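 also: wild-type TIM10 isogenic control strain grown at permissive 25 °C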
SKKanGAS inh: blocks kanamycin growth of S. pyogenes SKKanGAS strain; BacTiter-Glo, 6 h; inhibition, % at 7.5 µM; actives 1.3% (n = 300,000);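 active = mean replicate score, as percent of positive control median, at least 50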;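 also: strain carries kanamycin resistance gene driven by streptokinase promoter and grows in 40 µg/ml kanamycin; loss of luminescence reflects streptokinase promoter inhibition or plain growth inhibition; 0% = median of DMSO wells and 100% = positive control at its reference dose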
tim10 confirm: TIM10 yeast growth inhibition, confirmed; inhibition, % at 10 µM; AID 463215; shares compounds with TIM10 inh; S. cerevisiae tim10 strain growth, BacTiter-Glo luminescence, 24 h; actives 63% (n = 4,600);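 active = inhibition of yeast growth at or above a set limit in either of two replicates at 10 µM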;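 also: this counterscreen used the strain with wild-type TIM10; 0% = yeast with DMSO and 100% = medium wells lacking yeast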
tim23-1 conf: confirmation of tim23-1 mutant yeast growth inhibitors. actives 83% (n = 4,400). AID 463218. inhibition, % at 20 µM. S. cerevisiae tim23-1 growth, BacTiter-Glo luminescence, 24 h. shares compounds with tim23-1 inh;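 active = inhibition above about 39% in either of two replicate wells at 20 µM, limit read from the data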;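 also: temperature-sensitive tim23-1 mutant grown at 25 °C; 0% = DMSO wells with yeast and 100% = medium wells without yeast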
* hit, by the source's call. Only some compounds are listed: those with a hit (about 4.8% of all), similar ones and a draw of the others.

Screening N=c1oc2cc(O)ccc2cc1C(=O)Nc1ccc(Br)cc1 returned tim23-1 inh 55*, NALP1 yeast inh 19, tim10-1 inh 33, PfHsp90 set2 -14, TIM10 inh 41*, SKKanGAS inh 19, tim10 confirm 25 and tim23-1 conf 56*.
`N#Cc1ccc(/C=C/C(=O)c2ccco2)cc1` gave tim23-1 inh 8, NALP1 yeast inh 27, tim10-1 inh 27, PfHsp90 set2 -2, TIM10 inh -3 and SKKanGAS inh -8.
For COc1ccc(OCC(=O)Nc2ccc3c(c2)nc(CCNC(C)=O)n3C)cc1 the results were tim23-1 inh 8, NALP1 yeast inh -8, tim10-1 inh 9, PfHsp90 set2 24, TIM10 inh -9 and SKKanGAS inh -12.
Screening O=C(CSc1ccc(-c2cccnc2)nn1)Nc1ccccc1C(F)(F)F returned tim23-1 inh 11, NALP1 yeast inh -4, tim10-1 inh 6, TIM10 inh 1 and SKKanGAS inh -3.
Screening COc1ccc(NC(=O)COC(=O)CNS(=O)(=O)c2ccccc2)cc1OC returned tim23-1 inh 17, NALP1 yeast inh 7, tim10-1 inh 3, PfHsp90 set2 -42, TIM10 inh 7 and SKKanGAS inh -2.
For COc1cccc(NC(=O)NCCCSC2CCCCC2)c1 the results were tim23-1 inh 35, NALP1 yeast inh 2, tim10-1 inh 32, PfHsp90 set2 -3, TIM10 inh 22 and SKKanGAS inh -7.
Screening COc1ccccc1[C@]1(C)ON(c2ccccc2C(F)(F)F)C1=O returned tim23-1 inh 69*, tim10-1 inh -51, PfHsp90 set2 -23, TIM10 inh 63*, tim10 confirm 58* and tim23-1 conf -55.
CCOc1ccccc1NC(=S)N1CCC(NC(=O)NC23CC4CC(CC(C4)C2)C3)CC1 was read as tim23-1 inh -1, NALP1 yeast inh 21, tim10-1 inh 8, PfHsp90 set2 6, TIM10 inh 5 and SKKanGAS inh 2.
`COC(=O)[C@]1(CC(C)C)N[C@H](c2ccc(-c3ccc(C(C)=O)cc3)cc2)[C@@H]2C(=O)N(C)C(=O)[C@@H]21` gave tim23-1 inh -7, tim10-1 inh 1, PfHsp90 set2 1 and TIM10 inh -6.
For Clc1nc(-c2ccccn2)nc2scc(-c3ccccc3)c12 the results were tim23-1 inh 52*, tim10-1 inh 18, PfHsp90 set2 -20, TIM10 inh 50*, SKKanGAS inh 18, tim10 confirm -7 and tim23-1 conf 58*.
Screening O=C1c2sc3nc4ccccc4n3c2C(=O)N1c1ccccc1Cl returned tim23-1 inh 56*, NALP1 yeast inh 10, tim10-1 inh -101, PfHsp90 set2 13, TIM10 inh 60*, SKKanGAS inh 13, tim10 confirm 59* and tim23-1 conf -19.
`CCC(C)(C)NC(=O)C(c1ccccc1F)N(Cc1ccco1)C(=O)c1csnn1` (stereo unspecified) gave tim23-1 inh 24, NALP1 yeast inh -15, tim10-1 inh 26, PfHsp90 set2 11, TIM10 inh 10 and SKKanGAS inh -5.
Screening Cn1ncc2c(O/N=C(\N)c3ccc(C(C)(C)C)cc3)ncnc21 returned tim23-1 inh 55*, tim10-1 inh 27, PfHsp90 set2 -34, TIM10 inh 79*, SKKanGAS inh 0, tim10 confirm 84* and tim23-1 conf 24.
For CC(C)c1ccc(NC(=O)N2CCc3ccccc3C2)cc1 the results were tim23-1 inh 52*, NALP1 yeast inh 13, tim10-1 inh 24, PfHsp90 set2 12, TIM10 inh 45*, SKKanGAS inh -9, tim10 confirm 31* and tim23-1 conf 50*.
`CCc1ccn2cc(-c3cc(-c4ccccc4)no3)nc2c1` gave tim23-1 inh 61*, NALP1 yeast inh -3, tim10-1 inh 33, PfHsp90 set2 24, TIM10 inh 62*, SKKanGAS inh -2, tim10 confirm 56* and tim23-1 conf 81*.
Screening NNc1nc2ccc(F)cc2s1 returned tim23-1 inh 20, NALP1 yeast inh 41, tim10-1 inh 13, PfHsp90 set2 2, TIM10 inh 5 and SKKanGAS inh 3.
`O=C(c1cc(-c2ccncc2)nc2ccc(Br)cc12)N1CCN(Cc2ccc3c(c2)OCO3)CC1` gave tim23-1 inh 24, NALP1 yeast inh -4, tim10-1 inh 29, PfHsp90 set2 17, TIM10 inh 23 and SKKanGAS inh 15.
Screening Cc1ccccc1OCC(=O)O/N=C(\N)Cc1ccc(Cl)cc1 returned tim23-1 inh 82*, NALP1 yeast inh 10, tim10-1 inh 19, PfHsp90 set2 3, TIM10 inh 84*, SKKanGAS inh 5, tim10 confirm 79* and tim23-1 conf 60*.
`Cc1ccc(C(C)(C)C)c(OCCCn2ccnc2)c1` gave tim23-1 inh 10, NALP1 yeast inh 33, tim10-1 inh 0, PfHsp90 set2 -3, TIM10 inh -10 and SKKanGAS inh 0.
Screening CCCC(=O)NC(=S)Nc1cccc(NC(=O)c2ccccc2Cl)c1 returned tim23-1 inh 53*, NALP1 yeast inh 4, tim10-1 inh 36, PfHsp90 set2 2, TIM10 inh 45*, SKKanGAS inh 2, tim10 confirm 39* and tim23-1 conf 44*.
`CN1C(=S)N(c2cccnc2)C(=O)/C1=C\c1ccc(C(C)(C)C)cc1` gave tim23-1 inh 55*, NALP1 yeast inh 12, tim10-1 inh 33, PfHsp90 set2 inconclusive, TIM10 inh 55*, SKKanGAS inh 9, tim10 confirm 56* and tim23-1 conf 46*.
Screening CCC(C)Nc1ccc(NC(C)CC)cc1 (stereo unspecified) returned tim23-1 inh 80*, tim10-1 inh 38, PfHsp90 set2 active, TIM10 inh 61*, tim10 confirm 69* and tim23-1 conf 82*.
COc1ccc(/C(N)=N/OC(=O)C2CCCCC2)cc1OC was read as tim23-1 inh 22, NALP1 yeast inh 12, tim10-1 inh 37, PfHsp90 set2 -9, TIM10 inh 16 and SKKanGAS inh 7.
N#CC1=C(N2CCCCC2)c2cc3c(n2C1=O)CCCC3 was read as tim23-1 inh 52*, NALP1 yeast inh 11, tim10-1 inh 34, PfHsp90 set2 -21, TIM10 inh 44*, SKKanGAS inh 3, tim10 confirm 33* and tim23-1 conf 57*.
`O=[N+]([O-])c1ccc(Nc2nc(N3CCOCC3)nc(N3CCOCC3)n2)cc1` gave tim23-1 inh 19, tim10-1 inh 14, PfHsp90 set2 -17, TIM10 inh 13 and SKKanGAS inh 3.
